Sm TGR block: blocks Schistosoma mansoni thioredoxin glutathione reductase; purified TGR, DTNB reduction, TNB absorbance 405 nm; hit rate 3% among 360,000; AID 485364; Q962Y6; Potency, µM (doses to about 114 µM), hits mostly inhibitors; further: nearly all actives have a fitted effect of over 60% in size
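Kinetic colorimetric format: TGR-catalysed, NADPH-driven DTNB reduction monitored via TNB absorbance. Enzyme dispensed at 20 nM; compound exposure 15 min at room temperature before reaction start.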
FMDV antiviral: foot and mouth disease virus antiviral activity. FMDV antiviral cell-based qHTS. Potency, µM (highest dose often 57.9 µM), hits mostly inhibitors. hit rate 1.2% among 410,000; calls by dose curve; tested in HEK293T cells; further: read-out not given here; nearly all actives have a fitted effect of over 45% in size
HCV inhibitor: blocks hepatitis C virus | Huh7.5.1 HCVcc-Cre infection, luciferase reporter, 44 h | Potency, µM (doses to about 41.8 µM), actives largely listed as inhibitors | hit rate 3.4% among 340,000 | AID 651820
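Reporter virus HCVcc-Cre (~0.5 moi) infects cells exposed to compound; seeding density 1,000 cells/well with 4 h settling beforehand. Luminescence, 15 sec read, taken 44 h post-infection following a 15 min RT substrate incubation.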
Vaccinia Venus: inhibitors of vaccinia virus (Venus reporter); hit rate 0.46% among 330,000; Vaccinia virus Venus reporter expression, fluorescence; Potency, µM (highest dose often 36.5 µM), hits mostly inhibitors; calls by dose curve; tested in A549 cells; further: nearly all actives have a fitted effect of over 30% in size
HCMV antiviral: human cytomegalovirus inhibition | AID 1259415 | HFF cells, HCMV-luciferase reporter, 72 h; hits give low values | hit rate 4.5% among 410,000 | activity change, negative = inhibition, % at 57.5 µM; in the data active means activity change below about -60%; inconclusive means no clear call, values can overlap the other calls; inactive means above about -39%
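Two-dose cell screen: HFF monolayers treated with compounds and infected with luciferase-expressing HCMV at 1 PFU/cell, 72 h at 37C, then lysed for luciferase measurement.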
VACV mCherry inh: inhibitors of vaccinia virus infection (mCherry reporter signal); Vaccinia virus mCherry reporter infection, fluorescence; Potency, µM (highest dose often 36.5 µM), most hits filed as inhibitors; hit rate 0.63% among 310,000; AID 720579; calls by dose curve; tested in A549 cells; further: nearly all actives have a fitted effect of over 35% in size
Large screens that a line does not name were inactive; ! = a repeat was not active. This is a sample that favours compounds with a hit; in the whole collection about 9.3% have one here. Unless noted, the call rests on the fitted dose curve; in most records, active means well fitted curve in the direction sought with a large enough effect; inconclusive means small, poorly fitted or top-dose-only effect, or another doubt; inactive means no such curve, though single readings can be large; an effect the other way counts as inactive or inconclusive.

O=C(CSc1nc(-c2ccco2)cc(C(F)(F)F)n1)Nc1ccc(C(=O)N2CCCCC2)cc1	FMDV antiviral inconclusive, HCV inhibitor 11µM
CCOc1ccc(C(c2c(NC(=O)c3ccccc3)sc(C)c2C)N2CCN(C)CC2)cc1 (stereo not given)	Vaccinia Venus inconclusive
CCOC(=O)N1CCN(C(=O)CCc2cc(OC)c(OC)c(OC)c2)CC1	Sm TGR block inconclusive
O=C(/C=C/c1ccc(F)cc1)NC(=S)NC1CCCCC1	none (no result: Vaccinia Venus, VACV mCherry inh)
CC(C)n1cc(CN2CCC(C(=O)Nc3ccc(Oc4ccccc4F)cc3)CC2)cn1	HCV inhibitor 11µM, HCMV antiviral inconclusive (no result: Vaccinia Venus, VACV mCherry inh)
CC(C)C[C@H](NC(=O)c1[nH]cnc1C(=O)N[C@@H](C)C(=O)OCc1ccccc1)C(=O)OC(C)(C)C	none
CC1(C)Cc2c(c(N3CCOCC3)nc3sc(C(=O)Nc4ccccc4)c(N)c23)CO1	none (no result: Vaccinia Venus, VACV mCherry inh)
COc1ccc(CNC(=O)CN(C(=O)c2snc(C(N)=O)c2N)c2cccc(F)c2)cc1	none
Cc1nc2c(nc1C)C(=O)c1ccccc1C2=O	FMDV antiviral inconclusive, HCV inhibitor inconclusive, Vaccinia Venus 4µM, HCMV antiviral inconclusive, VACV mCherry inh 3.5µM (no result: Sm TGR block)
O=S(=O)(Cc1cnc(Cl)s1)c1ccccc1	none (no result: VACV mCherry inh)
COc1cccc(/C=C/C(=O)c2c(O)cc(C)oc2=O)c1O	FMDV antiviral 20µM, HCMV antiviral -97.1
CCOC(=O)C1=CCC(c2ccc(C#N)cc2)N(S(=O)(=O)c2ccc(C)cc2)C1 (stereo not given)	none (no result: Sm TGR block, HCV inhibitor)
COC(=O)c1sc(N2C(=O)C(=O)/C(=C(/O)c3ccc(C)cc3)C2c2ccco2)nc1C (stereo not given)	Sm TGR block 7.08µM (no result: HCMV antiviral)
Cc1ccc(Cn2ccnc2SCC(=O)NC2CCCC2)cc1	none
Cc1cccc(NC(=O)c2ccc(Cn3nc(N4CCN(c5ccccc5)CC4)ccc3=O)o2)c1C	HCMV antiviral -72 (no result: HCV inhibitor)
CCCc1cc(=O)oc2c(C)c(OCC(=O)NC3CC(C)(C)NC(C)(C)C3)ccc12	HCV inhibitor inconclusive, Vaccinia Venus inconclusive
O=C(NCCN1CCCC1)c1ccc2c(c1)N(Cc1cccc(Cl)c1)C(=O)c1ccccc1S2(=O)=O	HCV inhibitor inconclusive, HCMV antiviral -77 (no result: Vaccinia Venus, VACV mCherry inh)
Cc1cccc(CC(=O)NC2CC(=O)N(c3ccc4c(c3)OCCO4)C2)c1 (stereo not given)	none (no result: HCV inhibitor)
COC(=O)/C=C/C(=O)Nc1ccc(O)c(Cl)c1	Sm TGR block 45µM
COc1cccc2c(N/N=C/c3ccccc3)cc(C)nc12	none (no result: Vaccinia Venus, VACV mCherry inh)
CC(=O)Nc1ccc(S(=O)(=O)N(C)C2CCN(C)CC2)cc1	none
CCCOc1ccc(C2C3=C(Nc4nc(N)[nH]c(=O)c42)c2ccccc2C3=O)cc1 (stereo not given)	HCV inhibitor inconclusive, HCMV antiviral -67 (no result: Vaccinia Venus, VACV mCherry inh)
Cc1ccc(Nc2nc(C)c(NC(=O)c3ccc(C)cc3)c(Nc3ccc(C)cc3)n2)cc1	HCMV antiviral -63 (no result: HCV inhibitor)
COc1cccc(COC(=O)c2nn(-c3ccccc3)nc2N)c1	FMDV antiviral 25µM!
Cc1ccnc(NC(=O)c2ccc([N+](=O)[O-])o2)c1	Sm TGR block inconclusive, HCV inhibitor inconclusive
c1ccc2c(-c3nc(C4CCCCC4)no3)cc(-c3ccncc3)nc2c1	HCV inhibitor 8.9µM (no result: Vaccinia Venus, HCMV antiviral, VACV mCherry inh)
C#CCOCCOCCOCCNc1nc(N2CCN(C(=O)CCCCCCCCCCNC(=O)Cn3cc(C[C@@H](C)O)nn3)CC2)nc(N2CCN(C(=O)CCCCCCCCCCNC(=O)Cn3cc(C[C@@H](C)O)nn3)CC2)n1	Vaccinia Venus inconclusive, HCMV antiviral inconclusive
O=[N+]([O-])c1ccc2c(c1)-c1ccccc1C2=NO	HCV inhibitor inconclusive, HCMV antiviral -70 (no result: Sm TGR block)
CC(=N)C1=C(O)CC(c2ccccc2)CC1=O (stereo not given)	HCMV antiviral -99
CC(=O)c1ccc(N2CCN(C(=O)CCC(=O)Nc3ccc4nc(N5CCN(C)CC5)cc(C)c4c3)CC2)cc1	HCV inhibitor 8.9µM, Vaccinia Venus inconclusive, VACV mCherry inh inconclusive
Cc1nn(-c2ccccc2)c(Cl)c1/C=N/NC(=O)c1ccnn1C	none (no result: Vaccinia Venus, VACV mCherry inh)
O=[N+]([O-])c1ccc(CN2CCCCCC2)s1	Sm TGR block inconclusive
Cc1ccnc(SCC(=O)N2CCc3ccccc3C2)n1	Sm TGR block 32µM
CCOc1ccc(-c2cc(C(=O)NCCCN3CCCC3)c3ccccc3n2)cc1	HCV inhibitor inconclusive, HCMV antiviral inconclusive
C/C(CC(=O)Nc1ccc2c(c1)OCO2)=N\NC(=O)c1ccc(N)cc1	Sm TGR block 40µM
COc1cc2c(cc1OC)C(C)N(CC(=O)Nc1ccc(S(=O)(=O)N3CCCC3)cc1)CC2 (stereo not given)	Sm TGR block 35µM, FMDV antiviral inconclusive, HCV inhibitor inconclusive, HCMV antiviral inconclusive (no result: Vaccinia Venus, VACV mCherry inh)
CCN(CC)c1cc(C)c2cc(NC(=O)c3ccccc3F)ccc2n1	HCV inhibitor 10µM, HCMV antiviral -80 (no result: Vaccinia Venus, VACV mCherry inh)
CCC(C)OC(=O)/C(C#N)=C/c1ccc(-c2ccc(Br)cc2)o1 (stereo not given)	none (no result: HCV inhibitor)
CC(=O)Oc1ccc(/C=N/NC(=O)c2ccc(N(C)S(=O)(=O)c3ccccc3)cc2)cc1	VACV mCherry inh inconclusive
Cn1ncc(N=Cc2c(O)ccc3ccccc23)c1C(=O)N1CCOCC1	none (no result: Sm TGR block)
COc1ccc(/C=C/c2c([N+](=O)[O-])c(=O)n(C)c(=O)n2C)cc1O	FMDV antiviral inconclusive, HCMV antiviral -103 (no result: Vaccinia Venus, VACV mCherry inh)
CSc1nsc(SCC(=O)Nc2nc3ccccc3s2)n1	none
CCCOc1ccc(N2C(=O)CC(SCCN)C2=O)cc1 (stereo not given)	Sm TGR block 35µM (no result: Vaccinia Venus, VACV mCherry inh)
CC(=O)Oc1cccc(N2C(=O)C3C4C=CC(CC4)C3C2=O)c1 (stereo not given)	Sm TGR block 45µM (no result: HCMV antiviral)
CCN(CC(=O)Nc1cc(S(=O)(=O)N2CCCCC2)ccc1Cl)Cc1ccccc1	HCV inhibitor inconclusive
CCCCCCSc1cc(-c2nc3ccc(C)cn3c2NCCCC)ccc1OC	FMDV antiviral 35µM, Vaccinia Venus inconclusive (no result: Sm TGR block)
Cn1cc(CN2CCC(C(=O)NC(c3ccc(-c4ccccc4)cc3)c3cnccn3)CC2)c2ccccc21 (stereo not given)	Vaccinia Venus 11µM, VACV mCherry inh inconclusive (no result: Sm TGR block, HCV inhibitor)
Cc1ccc(CCNC(=O)C2CC(c3cc(C(F)(F)F)cc(C(F)(F)F)c3)=NO2)cc1 (stereo not given)	none
Cc1nnc(SCC2=C(C(=O)O)N3C(=O)C(NC(=O)Cc4ccccc4)C3SC2)s1 (stereo not given)	Sm TGR block 12.6µM (no result: Vaccinia Venus, VACV mCherry inh)
COc1cccc(N2CCN(C(=O)C3CCCN(S(=O)(=O)c4ccc(Br)s4)C3)CC2)c1 (stereo not given)	FMDV antiviral 18µM (no result: HCV inhibitor)
COc1ccc(N2C(=O)/C(=C/c3ccc(C)o3)C(=O)NC2=S)cc1	Sm TGR block 1.26µM, FMDV antiviral inconclusive (no result: Vaccinia Venus, VACV mCherry inh)
C=CCn1cc(/C=N\NC(=O)c2cc3c(ccc4ccccc43)o2)c2ccccc21	HCV inhibitor 10µM (no result: VACV mCherry inh)
Cc1ccc(N(C(=O)c2snc(C(N)=O)c2N)C(C(=O)NCCC(C)C)c2ccco2)cc1 (stereo not given)	HCV inhibitor 32µM, HCMV antiviral -63 (no result: Vaccinia Venus, VACV mCherry inh)
COc1ccccc1N(C(=O)c1snc(C(N)=O)c1N)C(C(=O)NC1CCCC1)c1ccc2ncccc2c1 (stereo not given)	HCMV antiviral -88
COC(=O)CCCC1=CC2=C(c3ccccc3)C(=O)C(C)(OC(=O)C3CCCC3)C(=O)C2=CN1c1ccccc1 (stereo not given)	none
Cc1c(C)c2cc(Cl)c(OCC(=O)N3CCN(c4ccc(F)cc4)CC3)cc2oc1=O	none
